Measurements: PubChem BioAssay (NCI)
Compounds without any hit were thinned out: in the full panel of roughly 79,000, 15% have a hit. A number with no mark means an inactive call. Active and inactive are the calls of the source. Cut-off read from the data, not from the text of the source: active = growth inhibition above about 70%; inactive = the rest.

Tests used:
[1] = NCI Yeast Anticancer Drug Screen. Data for the rad52 strain (AID 147);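 note: 0% = growth of vehicle-treated control cultures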; conditions: S. cerevisiae rad52 mutant growth inhibition, active compounds read high
Method in brief: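 Compounds are applied to a genetically defined yeast strain lacking normal DNA damage repair, and inhibition of growth is expressed relative to cultures given vehicle only.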

[2] = NCI Yeast Anticancer Drug Screen. Data for the wt1 strain (AID 149);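 note: 0% = growth of vehicle-treated wt1 cultures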; conditions: S. cerevisiae wt1 strain (SPY 50644) growth inhibition, active compounds read high
Method in brief: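 Using yeast strain wt1, compound-induced growth inhibition was determined against vehicle-treated cultures.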

[3] = NCI Yeast Anticancer Drug Screen. Data for the rad50EPP+ strain (AID 151);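 note: 0% = growth of vehicle-treated control cultures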; conditions: S. cerevisiae rad50 mutant strain, active compounds read high
Method in brief: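 Compounds were applied to the rad50EPP+ yeast strain, which bears a defined DNA repair alteration, and growth inhibition was determined relative to vehicle-treated cultures.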

[4] = NCI Yeast Anticancer Drug Screen. Data for the mgt1 strain (AID 153); conditions: S. cerevisiae mgt1 mutant growth inhibition, active compounds read high
Method in brief: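 Strain: mgt1 yeast, one of a set carrying defined DNA damage repair or cell cycle control alterations. Compound-treated growth compared with vehicle.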

[5] = NCI Yeast Anticancer Drug Screen. Data for the rad50 strain (AID 155);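 note: 0% = growth of vehicle-only cultures of the same strain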; conditions: S. cerevisiae rad50 strain growth inhibition, active compounds read high
Method in brief: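 Relative growth inhibition (compound vs vehicle) was measured in yeast with a defined repair-gene alteration.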

[6] = NCI Yeast Anticancer Drug Screen. Data for the mec2-1 strain (AID 157); conditions: S. cerevisiae mec2-1 strain, active compounds read high
Method in brief: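 Strain: mec2-1 (DNA repair/cell cycle alteration). Compound exposure, then growth measured; inhibition expressed relative to vehicle.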

[7] = NCI Yeast Anticancer Drug Screen. Data for the rad14 strain (AID 159);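 note: 0% = growth of vehicle-treated control cultures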; conditions: S. cerevisiae rad14 strain growth inhibition, active compounds read high
Method in brief: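 Screen for anticancer potential: a yeast strain altered in DNA damage repair is grown with compound, and reduced growth is quantified against vehicle controls.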

[8] = NCI Yeast Anticancer Drug Screen. Data for the sgs1 mgt1 strain (AID 161);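 note: 0% = growth of cultures given vehicle only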; conditions: S. cerevisiae sgs1 mgt1 strain, active compounds read high
Method in brief: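 Mutant yeast exposed to compound; growth scored against vehicle-only wells.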

[9] = NCI Yeast Anticancer Drug Screen. Data for the CLN2oe strain (AID 163);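 note: 0% = growth of vehicle-only control cultures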; conditions: S. cerevisiae CLN2oe strain, active compounds read high
Method in brief: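 Growth of a genetically modified yeast strain is measured after compound exposure and compared with cultures given vehicle alone.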

[10] = NCI Yeast Anticancer Drug Screen. Data for the cln2 rad14 strain (AID 165);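 note: 0% = growth equal to vehicle treated cultures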; conditions: S. cerevisiae cln2 rad14 strain, active compounds read high
Method in brief: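 Compounds are applied to the cln2 rad14 yeast strain, and growth is then compared with that of vehicle-treated cultures to give inhibition.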

[11] = NCI Yeast Anticancer Drug Screen. Data for the bub3 strain (AID 167); conditions: S. cerevisiae bub3 mutant strain, active compounds read high
Method in brief: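 Screening used yeast with an engineered genetic alteration affecting cell cycle control. Compound-exposed cultures were compared with vehicle cultures, and reduced growth was taken as inhibition.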

[12] = NCI Yeast Anticancer Drug Screen. Data for the wt2 strain (AID 169);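 note: 0% = growth of vehicle-treated yeast cultures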; conditions: S. cerevisiae wt2 strain growth inhibition, active compounds read high
Method in brief: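 This strain belongs to a panel of yeast strains with defined genetic alterations in DNA damage repair or cell cycle control. Compounds are applied, and growth inhibition is measured against vehicle-treated cultures.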

[13] = NCI Yeast Anticancer Drug Screen. Data for the mlh1 strain (AID 171);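 note: 0% = growth of vehicle-treated control cultures of the same strain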; conditions: S. cerevisiae mlh1 strain growth inhibition, active compounds read high
Method in brief: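 Growth of the mutant yeast strain after compound exposure, expressed as inhibition relative to vehicle-only controls.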

[14] = NCI Yeast Anticancer Drug Screen. Data for the mlh1 rad18 strain (AID 175); conditions: S. cerevisiae mlh1 rad18 strain growth inhibition, active compounds read high
Method in brief: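 Read-out is yeast growth inhibition, calculated against vehicle-only controls. The compound was applied to a strain engineered with DNA damage repair alterations.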

[15] = NCI Yeast Anticancer Drug Screen. Data for the rad18 strain (AID 177); conditions: S. cerevisiae rad18 mutant growth inhibition, active compounds read high
Method in brief: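 Growth of the mutant yeast strain after compound exposure, normalised to vehicle-only cultures.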

[16] = at 5.0 µM (retest, dose inferred, filed as 0.5)
[17] = at 50.0 µM (retest, dose inferred, filed as 5.0)

`Cc1ccc(Nc2nc3c(=O)n(C)c(=O)n(C)c3nc2Nc2ccc(C)cc2)cc1` showed a growth inhibition ([1]; at 1.2 µM) of -2%, a growth inhibition ([1]; at 3.7 µM) of 2% and a growth inhibition ([1]; at 11.0 µM) of 2%. It also gave a growth inhibition ([1]; at 33.0 µM) of 2%, a growth inhibition ([1]; at 100.0 µM) of 30% and a growth inhibition ([2]; at 1.2 µM) of 0%. It also gave a growth inhibition ([2]; at 3.7 µM) of -1%, a growth inhibition ([2]; at 11.0 µM) of 1% and a growth inhibition ([2]; at 33.0 µM) of -3%. For the same compound, the growth inhibition ([2]; at 100.0 µM) was 6%, the growth inhibition ([3]; at 1.2 µM) was 3% and the growth inhibition ([3]; at 3.7 µM) was -2%. It also gave a growth inhibition ([3]; at 11.0 µM) of -6%, a growth inhibition ([3]; at 33.0 µM) of -16% and a growth inhibition ([3]; at 100.0 µM) of 41%. The growth inhibition ([4]; at 1.2 µM) was -2%, the growth inhibition ([4]; at 3.7 µM) was -4% and the growth inhibition ([4]; at 11.0 µM) was -4%. It also gave a growth inhibition ([4]; at 33.0 µM) of 11%, a growth inhibition ([4]; at 100.0 µM) of -2% and a growth inhibition ([5]; at 1.2 µM) of -2%. It also gave a growth inhibition ([5]; at 3.7 µM) of 1%, a growth inhibition [5, 16] of -13% and a growth inhibition ([5]; at 11.0 µM) of 2%. For the same compound, the growth inhibition ([5]; at 33.0 µM) was 0%, the growth inhibition [5, 17] was 66% and the growth inhibition ([5]; at 50.0 µM) was 92.5% (active). The growth inhibition ([5]; at 100.0 µM) was 23%, the growth inhibition ([6]; at 1.2 µM) was -2% and the growth inhibition ([6]; at 3.7 µM) was 3%. The growth inhibition [6, 16] was -9%, the growth inhibition ([6]; at 11.0 µM) was -2% and the growth inhibition ([6]; at 33.0 µM) was -4%. For the same compound, the growth inhibition [6, 17] was 22%, the growth inhibition ([6]; at 50.0 µM) was 95.3% (active) and the growth inhibition ([6]; at 100.0 µM) was 11%. The growth inhibition ([7]; at 1.2 µM) was 0%, the growth inhibition ([7]; at 3.7 µM) was -4% and the growth inhibition ([7]; at 11.0 µM) was -1%. For the same compound, the growth inhibition ([7]; at 33.0 µM) was -5%, the growth inhibition ([7]; at 100.0 µM) was 7% and the growth inhibition [8, 16] was -2%. The growth inhibition [8, 17] was 45%, the growth inhibition ([8]; at 50.0 µM) was 92.8% (active) and the growth inhibition ([9]; at 1.2 µM) was -2%. It also gave a growth inhibition ([9]; at 3.7 µM) of 3%, a growth inhibition ([9]; at 11.0 µM) of -4% and a growth inhibition ([9]; at 33.0 µM) of -5%. It also gave a growth inhibition ([9]; at 100.0 µM) of -10%, a growth inhibition [10, 16] of -14% and a growth inhibition [10, 17] of 11%. The growth inhibition ([10]; at 50.0 µM) was 79.3% (active), the growth inhibition ([11]; at 1.2 µM) was -3% and the growth inhibition ([11]; at 3.7 µM) was -5%. The growth inhibition [11, 16] was -9%, the growth inhibition ([11]; at 11.0 µM) was 0% and the growth inhibition ([11]; at 33.0 µM) was -1%. For the same compound, the growth inhibition [11, 17] was 16%, the growth inhibition ([11]; at 50.0 µM) was 94.5% (active) and the growth inhibition ([11]; at 100.0 µM) was 2%. For the same compound, the growth inhibition ([12]; at 1.2 µM) was 0%, the growth inhibition ([12]; at 3.7 µM) was -1% and the growth inhibition ([12]; at 11.0 µM) was -1%. For the same compound, the growth inhibition ([12]; at 33.0 µM) was -2%, the growth inhibition ([12]; at 100.0 µM) was 12% and the growth inhibition ([13]; at 1.2 µM) was 0%. For the same compound, the growth inhibition ([13]; at 3.7 µM) was -2%, the growth inhibition ([13]; at 11.0 µM) was 1% and the growth inhibition ([13]; at 33.0 µM) was -3%. The growth inhibition ([13]; at 100.0 µM) was 3%, the growth inhibition [14, 16] was -14% and the growth inhibition [14, 17] was 89% (active). For the same compound, the growth inhibition ([14]; at 50.0 µM) was 95.7% (active), the growth inhibition ([15]; at 1.2 µM) was 2% and the growth inhibition ([15]; at 3.7 µM) was 0%. For the same compound, the growth inhibition ([15]; at 11.0 µM) was 11%, the growth inhibition ([15]; at 33.0 µM) was 4% and the growth inhibition ([15]; at 100.0 µM) was 46%.
